M1 PAM parental: nonselective calcium activators in parental CHO-K1 cells, primary screen, counter-screen for M1 PAM project, cell-based, Fluo-8 calcium fluorescence, full deck, 1536-well; ATP EC20; 0% at ATP EC20, 100% at ATP max; activation, % at 3 µM; actives 0.02% (n = 360,000); AID 602247, 2012;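 active = activation above the run cutoff, the mean activation of all test compounds plus 3 SD, cut at about 40% in these data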;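 note: peak over basal fluorescence ratio in a 140 s read after ATP addition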
CHO-K1 Ca antag: counter-screen for M1 antagonists: effect in parental CHO-K1 cells | ATP-induced calcium, Fluo-8 fluorescence | inhibition, % at 3 µM | actives 0.6% (n = 360,000);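 active = inhibition above a per-plate cutoff, the plate's mean sample inhibition plus 3 SD, cut at about 24% in these data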;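 note: 0% = DMSO plus EC80 ATP and 100% = DMSO alone without ATP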
TMEM16A inh: TMEM16A chloride channel inhibitors, primary screen, cell-based, HTS; normalized B-score (activity score, 25-100; higher = stronger inhibition) at 10 µM; HEK293 TMEM16A/YFP iodide influx fluorescence, ionomycin; actives 1.2% (n = 310,000);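 active = ratio plate-corrected score three or more library SD toward inhibition, starting fluorescence score within five deviations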;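 note: score derived from kinetic fluorescence span divided by baseline fluorescence per well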
TMEM16A act: TMEM16A chloride channel activators or potentiators, primary screen, cell-based, HTS; HEK293 TMEM16A/YFP-H148Q/I152L, iodide quench fluorescence; active compounds read low; AID 623877, 2012; actives 0.3% (n = 340,000); Anoctamin-1 (Mus musculus), Q8BHY3; B-score at 10 µM;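 active = fluorescence-ratio B-score plate-corrected deviation score at least 3 library SD below zero, with starting fluorescence score within 5 deviations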;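 note: channel opened by trigger with iodide after compound preincubation; score built on the fluorescence ratio of max minus min over baseline; more negative score means more quench and so TMEM16A activation or potentiation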
M1 ag parental: counter-screen for M1 agonists: effect in parental CHO-K1 cells | activation, % at 3 µM | AID 602248, 2012 | actives 0.48% (n = 360,000) | Fluo-8 calcium fluorescence; scaled to maximal ATP response, vehicle zero; in the data active = activation above about 15%;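 note: untransfected CHO-K1 host cells lacking M1 receptor as counterscreen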
NTR1 ag: agonists of human NTR1, primary screen, imaging, U2OS cells, beta-arrestin-GFP, high content; actives 0.17% (n = 330,000); Neurotensin receptor type 1 (Homo sapiens), P30989; AID 493036, 2011; NTR1-U2OS beta-arrestin-GFP spot imaging, agonist mode; activation, % at 20 µM;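 active = activation at or above 40% of the spot to cytoplasm intensity ratio, with at least 20 cells analyzed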;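 note: 0% = DMSO without peptide and 100% = 100 nM NTR1 peptide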
* hit, by the source's call. Most compounds without a hit are left out; they make up all but 2.2% or so of the library.

Screening Cc1cccc(Nc2nc(CC(=O)O)cs2)c1 returned M1 PAM parental 3, CHO-K1 Ca antag 4, TMEM16A inh inactive, TMEM16A act inactive, M1 ag parental 0 and NTR1 ag 1.
COc1cc(C)c(C)cc1S(=O)(=O)N1CCCCC1c1cccnc1 (stereo unspecified) was read as M1 PAM parental 1, CHO-K1 Ca antag 1, TMEM16A inh inactive, TMEM16A act -6*, M1 ag parental 0 and NTR1 ag 0.
`N#C/C(=N/Nc1ccc([N+](=O)[O-])cc1)C(=N)N1CCCCC1` gave M1 PAM parental -3, CHO-K1 Ca antag -13, TMEM16A act inactive and M1 ag parental 0.
CCN(CC)c1ccc(C=Nc2ccc(C)cc2)c(O)c1 was read as M1 PAM parental 6, CHO-K1 Ca antag -4, TMEM16A inh inactive, TMEM16A act inactive, M1 ag parental 0 and NTR1 ag -3.
`O=C(NCc1ccco1)c1ccccc1NS(=O)(=O)c1cccs1` gave M1 PAM parental 16, CHO-K1 Ca antag 2, TMEM16A inh inactive, TMEM16A act inactive, M1 ag parental 19* and NTR1 ag 0.
`O=C1NC[C@H](CCCCN2C[C@H](Cc3ccccc3)N(CCC3CCCCC3)C(=O)C2=O)N(CCc2ccccc2)C1=O` gave M1 PAM parental 12, CHO-K1 Ca antag -11 and M1 ag parental 1.
For Cc1ccc(NC(=O)C2CCN(S(=O)(=O)c3ccc4c(c3)CC(C)N4C(=O)C3CCC3)CC2)nc1 (stereo unspecified) the results were M1 PAM parental -9, CHO-K1 Ca antag 3, TMEM16A inh inactive, TMEM16A act inactive, M1 ag parental 3 and NTR1 ag 0.
For Cc1ccccc1-c1cnc(C(O)c2ccc(F)cc2C)[nH]1 (stereo unspecified) the results were M1 PAM parental -6, CHO-K1 Ca antag 9 and M1 ag parental 0.
For Cc1ccc(C(=O)OCC(=O)c2c[nH]c3ccccc23)cc1 the results were M1 PAM parental 12, CHO-K1 Ca antag -6, TMEM16A inh inactive, TMEM16A act inactive, M1 ag parental 1 and NTR1 ag 0.
`COCCOC(=O)c1[nH]c2c(c1C)C(=O)CC(c1ccc(OC)c(OC)c1)C2` (stereo unspecified) gave M1 PAM parental -1, CHO-K1 Ca antag 22, TMEM16A inh inactive, TMEM16A act inactive, M1 ag parental 1 and NTR1 ag 0.
O=C(COC(=O)C1CCCN1C(=O)c1cccs1)Nc1ccc2c(c1)OCO2 (stereo unspecified) was read as M1 PAM parental 13, CHO-K1 Ca antag -7, TMEM16A inh inactive, TMEM16A act -20*, M1 ag parental 2 and NTR1 ag 1.
For CCOc1ccccc1N1CCN(C(=S)NCc2ccc(Cl)cc2)CC1 the results were M1 PAM parental 13, CHO-K1 Ca antag -3, TMEM16A inh inactive, TMEM16A act inactive, M1 ag parental 18* and NTR1 ag 4.
COc1ccccc1CNC(=O)c1cc(C)nc2ccccc12 was read as M1 PAM parental 21, CHO-K1 Ca antag -15, TMEM16A inh inactive, TMEM16A act inactive, M1 ag parental 6 and NTR1 ag 0.
COc1cccc(N(C(=O)c2ccco2)C(C(=O)NC2CCCC2)c2cccnc2)c1 (stereo unspecified) was read as M1 PAM parental -7, CHO-K1 Ca antag 24*, TMEM16A inh inactive, M1 ag parental 0 and NTR1 ag 0.
`CCCCCCCC[n+]1cccc2c3ccccc3ccc21` gave M1 PAM parental 0, CHO-K1 Ca antag 18, TMEM16A inh 100*, TMEM16A act inactive, M1 ag parental 3 and NTR1 ag 17.
`Cc1ccc(NC(=O)c2ccccc2NS(=O)(=O)c2ccc(Cl)s2)cc1` gave M1 PAM parental 5, CHO-K1 Ca antag 25*, TMEM16A inh inactive, TMEM16A act inactive, M1 ag parental 10 and NTR1 ag 8.
Screening C[C@@H]1CN([C@H](C)CO)C(=O)CCCn2nncc2CO[C@H]1CN(C)S(=O)(=O)c1ccc(Oc2ccccc2)cc1 returned M1 PAM parental 18, CHO-K1 Ca antag -15 and M1 ag parental 0.
`Cc1cc[n+](-c2[nH]c(=O)sc2/C=N/N=C(\[O-])c2ccccc2)cc1C` gave M1 PAM parental 15, CHO-K1 Ca antag -10, TMEM16A act -5.6* and M1 ag parental 3.
`CC(NC(=S)NC1CCC(C(C)(C)C)CC1)c1ccccc1` (stereo unspecified) gave M1 PAM parental 3, CHO-K1 Ca antag -1, TMEM16A inh 100*, TMEM16A act inactive, M1 ag parental 2 and NTR1 ag 5.
`CCOc1ccccc1NC(=O)CSc1nc2nc(-c3cccs3)cc(C(F)(F)F)c2c(=O)[nH]1` gave M1 PAM parental -17, CHO-K1 Ca antag 7, TMEM16A inh 100*, TMEM16A act inactive, M1 ag parental -1 and NTR1 ag 9.
For CCn1c(-c2ccco2)n[nH]c1=S the results were M1 PAM parental 15, CHO-K1 Ca antag -5, TMEM16A inh inactive, TMEM16A act inactive, M1 ag parental 0 and NTR1 ag -1.
Screening NC(=O)c1ccsc1NC(=O)COC(=O)CCc1ccccc1 returned M1 PAM parental -4, CHO-K1 Ca antag 6 and M1 ag parental 16*.
COc1ccc(C)cc1NC(=O)NC1CC(=O)N(c2ccc3c(c2)OCCO3)C1 (stereo unspecified) was read as M1 PAM parental 5, CHO-K1 Ca antag -6 and M1 ag parental 1.
`CC(=O)c1ccc(S(=O)(=O)N2CCN(C(=O)c3ccc(-n4nc(C)c(Cl)c4C)cc3)CC2)cc1` gave M1 PAM parental -6, CHO-K1 Ca antag 3, TMEM16A act inactive, M1 ag parental 1 and NTR1 ag 0.
CCC(=O)N1CCN(c2ccc(NC(=O)c3ccco3)cc2Cl)CC1 was read as M1 PAM parental -8, CHO-K1 Ca antag -8, TMEM16A act inactive, M1 ag parental 4 and NTR1 ag 0.
COc1ccc(S(=O)(=O)Nc2ccc3c(c2)n(C)c(=O)n3C)cc1F was read as M1 PAM parental -14, CHO-K1 Ca antag 10, TMEM16A inh inactive, TMEM16A act inactive, M1 ag parental 8 and NTR1 ag 0.
Screening CC(=O)N1C[C@H]2CON(C)[C@H]2C[C@H]1c1ccc(-c2cccnc2)cc1 returned M1 PAM parental -11, CHO-K1 Ca antag -1 and M1 ag parental 0.
For CCc1nc(OCC(=O)c2ccccc2)c(C#N)c2c1COC(C)(C)C2 the results were M1 PAM parental -7, CHO-K1 Ca antag 25*, TMEM16A inh inactive, TMEM16A act inactive, M1 ag parental 1 and NTR1 ag 5.

Screens: PubChem, several laboratories
